Experimental data: PubChem BioAssay (EPA / NIEHS)
“And” between values parts separate entries of the source, which are not always exact repeats. Equal values may be shown once. Some structures have more than one record in an assay (separate samples or runs), and their calls can disagree. The source made the active and inactive calls. How the source made its calls: active means hit-call score of the fitted dose curve at least 0.9, where 1 is the maximum; inactive means score below 0.9.

What was measured:
CD40, CD40 (gene 958) = assay: BSK_SAg_CD40: BioMAP Diversity Plus: SAg Assay for CD40 Biomarker Activity (AID 2283088); conditions: primary human HUVEC with PBMC; actives raise or lower the signal
Method in brief: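 Human umbilical vein endothelial cells co-cultured with PBMC; CD40 levels measured by ELISA with fluorescence read-out 24 h after chemical dosing. Gain or loss of signal fitted bidirectionally against DMSO baseline.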

[1] = ATG_GATA_CIS: Attagene CIS-FACTORIAL HepG2 Assay for human GATA Binding Protein (AID 2282944); conditions: HepG2 GATA cis-element reporter, Attagene multiplex mRNA; actives raise or lower the signal
Method in brief: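 Transient MRTU transfection, HepG2, 24 h compound exposure. Total RNA → oligo(dT) RT → PCR → 6-FAM primer extension → HpaI cut → CE. Bidirectional fit vs DMSO.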

[2] = ATG_GLI_CIS: Attagene CIS-FACTORIAL HepG2 Assay for human Zinc Finger Protein GLI1 (AID 2282945); conditions: HepG2, Attagene cis-factorial reporter mRNA, GLI element; actives raise or lower the signal
Method in brief: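 Bidirectional curve fits relative to DMSO, using reporter mRNA levels from RT-PCR plus capillary electrophoresis. Cells were HepG2 transiently carrying cis-regulated reporter constructs, harvested 24 h after dosing.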

[3] = ATG_ISRE_CIS: Attagene CIS-FACTORIAL HepG2 Assay for human Interferon Regulatory Factor 1 (IRF1) binding to an Interferon-Stimulated Response Element (ISRE) (AID 2282948); conditions: HepG2 ISRE cis-reporter (Attagene), mRNA transcription readout; actives raise or lower the signal
Method in brief: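 Multiplexed mRNA reporter readout in human liver HepG2 cells: cis-element-driven reporters transfected, compound added for 24 h, transcripts amplified, fluorescently labelled and sized by capillary electrophoresis; curve fitting bidirectional against DMSO.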

[4] = ATG_M_32_CIS: Attagene CIS-FACTORIAL HepG2 Assay for M32 Transcription Factor (Internal Marker) (AID 2282949); conditions: HepG2 Attagene cis-factorial M32 reporter, mRNA; actives raise or lower the signal;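 further: background control marker of the multiplexed CIS panel rather than a real target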
Method in brief: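 Using DMSO as baseline, bidirectional curve fits were applied to reporter mRNA signals. These came from transiently transfected HepG2 cells exposed for 24 h, with RNA analysed by RT-PCR, FAM primer extension, HpaI digestion and CE.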

[5] = ATG_M_06_CIS: Attagene CIS-FACTORIAL HepG2 Assay for M06 Transcription Factor (Internal Marker) (AID 2282950); conditions: HepG2 Attagene CIS-FACTORIAL M06 internal marker reporter; actives raise or lower the signal
Method in brief: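 Read-out is fluorescence of labelled reporter cDNA fragments resolved by capillary electrophoresis after RT-PCR. Cells: HepG2 carrying transfected cis-promoter reporter units, treated 24 h. Gain or loss of signal fitted relative to DMSO.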

[6] = ATG_MRE_CIS: Attagene CIS-FACTORIAL HepG2 Assay for human Metal Responsive Element (MRE) (AID 2282954); conditions: HepG2 MRE cis-reporter transcription, Attagene multiplex; actives raise or lower the signal
Method in brief: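 Multiplexed cis-reporter assay in human HepG2 liver cells, 24 h incubation with test chemical. Reporter transcripts measured by RT-PCR and capillary electrophoresis; values from bidirectional curve fitting versus DMSO.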

[7] = ATG_PXRE_CIS: Attagene CIS-FACTORIAL HepG2 Assay for human Pregnane X Receptor Element (PXRE) (AID 2282957); conditions: HepG2 Attagene CIS-FACTORIAL PXRE reporter, mRNA; actives raise or lower the signal
Method in brief: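 Fluorescent capillary electrophoresis of amplified reporter cDNA gave the signal, collected 24 h after dosing HepG2 cells that held transfected cis-element reporter constructs.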

[8] = ATG_Sox_CIS: Attagene CIS-FACTORIAL HepG2 Assay for human SRY-box transcription factor (SOX) (AID 2282960); conditions: HepG2 Attagene cis-factorial SOX reporter, mRNA; actives raise or lower the signal
Method in brief: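 Using transiently transfected HepG2 cells, reporter transcription driven by cis elements was assessed 24 h after dosing. Signal was fluorescence of capillary-separated RT-PCR products, with DMSO defining baseline activity.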

[9] = target: Transcription factor Sp1 (Homo sapiens) (UniProt P08047); assay: ATG_Sp1_CIS: Attagene CIS-FACTORIAL HepG2 Assay for human Specificity Protein 1 (Sp1) (AID 2282961); conditions: HepG2 Sp1 cis-reporter transcription, actives raise or lower the signal
Method in brief: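 After transient transfection of HepG2 cells with cis-promoter reporter units and 24 h chemical treatment, reporter transcripts were quantified by RT-PCR and capillary electrophoresis fluorescence. Gain- and loss-of-signal fitted against DMSO.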

[10] = ATG_SREBP_CIS: Attagene CIS-FACTORIAL HepG2 Assay for human Sterol Regulatory Element Binding (SREBP) (AID 2282962); conditions: HepG2 Attagene cis-factorial SREBP reporter, mRNA; actives raise or lower the signal
Method in brief: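 Endogenous factor activity is measured in HepG2 through multiplexed reporter units under cis-element control. Following a 24 h incubation, reporter transcripts are reverse-transcribed, PCR-amplified and sized by capillary electrophoresis; activity is fitted in both directions relative to DMSO.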

[11] = target: Signal transducer and activator of transcription 3 (Homo sapiens) (UniProt P40763); assay: ATG_STAT3_CIS: Attagene CIS-FACTORIAL HepG2 Assay for human Signal Transducer and Activator of Transcription 3 (STAT3) (AID 2282963); conditions: HepG2, Attagene cis-factorial STAT3 reporter transcription; actives raise or lower the signal
Method in brief: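 Cis-factorial format: endogenous transcription factors in HepG2 drive transfected reporter units. After 24 h treatment, reporter RNA was reverse-transcribed, amplified, FAM-labelled and HpaI-digested before CE analysis; activity scored in both directions against DMSO.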

[12] = ATG_TA_CIS: Attagene CIS-FACTORIAL HepG2 Assay for human TA Basal Promoter (AID 2282964); conditions: HepG2 Attagene CIS-factorial TA basal promoter reporter; actives raise or lower the signal
Method in brief: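 Read-out: fluorescent reporter-transcript fragments resolved by capillary electrophoresis after RT-PCR and HpaI digestion. Source: HepG2 cells carrying transiently transfected multi-reporter cis constructs, treated 24 h. Endpoint fitted bidirectionally relative to DMSO.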

[13] = ATG_TCF_b_cat_CIS: Attagene CIS-FACTORIAL HepG2 Assay for human T-Cell-Factor with beta-catenin (TCF/b-cat) (AID 2282965); conditions: HepG2 TCF/beta-catenin cis-reporter transcription, actives raise or lower the signal
Method in brief: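 Endogenous TCF/LEF activity read as reporter transcript level via RT-PCR and capillary electrophoresis fluorescence in transfected HepG2, 24 h exposure; gain or loss of signal fitted against DMSO controls.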

[14] = ATG_TAL_CIS: Attagene CIS-FACTORIAL HepG2 Assay for human TAL Basal Promoter (AID 2282966); conditions: HepG2 Attagene cis-factorial TAL promoter reporter; actives raise or lower the signal;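 further: background control endpoint measuring basal TAL promoter reporter mRNA not a specific factor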
Method in brief: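 Transiently transfected HepG2 (cis-regulated reporter units), 24 h treatment, mRNA read by fluorescent CE after RT-PCR; bidirectional fit, DMSO baseline.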

[15] = target: X-box-binding protein 1 (Homo sapiens) (UniProt P17861); assay: ATG_Xbp1_CIS: Attagene CIS-FACTORIAL HepG2 Assay for human X-box Binding Protein 1 (XBP1) (AID 2282972); conditions: HepG2 XBP1 cis-element reporter, Attagene multiplex; actives raise or lower the signal
Method in brief: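 Multiplexed cis-reporter readout in transfected HepG2 liver cells. Exposure lasted 24 hours. Activity in either direction was fitted against DMSO as negative control and baseline.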

[16] = target: Transcriptional activator Myb (Homo sapiens) (UniProt P10242); assay: ATG_Myb_CIS: Attagene CIS-FACTORIAL HepG2 Assay for human Myeloblastosis (Myb) Proto-Oncogene Transcription Factor (AID 2282986); conditions: HepG2 Attagene CIS-FACTORIAL Myb reporter transcription; actives raise or lower the signal
Method in brief: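 Multiplexed cis-reporter system in HepG2: transient transfection, 24 h treatment, mRNA readout by RT-PCR and capillary electrophoresis. Both increases and decreases are scored versus DMSO negative control.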

[17] = ATG_NFI_CIS: Attagene CIS-FACTORIAL HepG2 Assay for human Nuclear Factor I (NFI) (AID 2282989); conditions: HepG2 cis-regulatory reporter, NFI response element transcription; actives raise or lower the signal
Method in brief: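 Transient MRTU transfection of HepG2 → 24 h chemical dosing → total RNA, oligo(dT) RT → PCR, 6-FAM primer extension, HpaI cut → capillary electrophoresis. Endpoint fitted bidirectionally relative to DMSO.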

[18] = target: Myc proto-oncogene protein (Homo sapiens) (UniProt P01106); assay: ATG_Myc_CIS: Attagene CIS-FACTORIAL HepG2 Assay for human Myelocytomatosis (Myc) Proto-Oncogene Transcription Factor (AID 2282990); conditions: HepG2, Attagene cis-reporter transcription factor activity; actives raise or lower the signal
Method in brief: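 After 24 h chemical treatment of HepG2 cells carrying multiplexed cis-regulated reporter constructs, reporter transcripts quantified by RT-PCR and capillary electrophoresis of fluorescent fragments. Gain or loss fitted against DMSO baseline.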

[19] = ATG_Oct_MLP_CIS: Attagene CIS-FACTORIAL HepG2 Assay for human Octamer-Binding Transcription Factor (Oct) (AID 2282993); conditions: HepG2 Attagene cis-factorial Oct reporter, mRNA; actives raise or lower the signal
Method in brief: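 Transient MRTU transfection of HepG2 → 24 h compound treatment → RNA isolation, reverse transcription, PCR → 6-FAM primer extension, HpaI digest → capillary electrophoresis. Activity fitted both directions against DMSO.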

Measured: AC50

Sequence of X-box-binding protein 1 (Homo sapiens) (P17861 whole entry, looked up): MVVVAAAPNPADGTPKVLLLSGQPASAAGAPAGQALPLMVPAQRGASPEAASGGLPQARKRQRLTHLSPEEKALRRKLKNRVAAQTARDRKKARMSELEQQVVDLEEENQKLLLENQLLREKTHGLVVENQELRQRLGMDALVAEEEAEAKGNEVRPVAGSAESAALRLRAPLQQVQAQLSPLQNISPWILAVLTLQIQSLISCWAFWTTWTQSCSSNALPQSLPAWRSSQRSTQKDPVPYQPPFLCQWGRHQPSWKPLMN
Sequence of Signal transducer and activator of transcription 3 (Homo sapiens) (P40763 whole entry, looked up): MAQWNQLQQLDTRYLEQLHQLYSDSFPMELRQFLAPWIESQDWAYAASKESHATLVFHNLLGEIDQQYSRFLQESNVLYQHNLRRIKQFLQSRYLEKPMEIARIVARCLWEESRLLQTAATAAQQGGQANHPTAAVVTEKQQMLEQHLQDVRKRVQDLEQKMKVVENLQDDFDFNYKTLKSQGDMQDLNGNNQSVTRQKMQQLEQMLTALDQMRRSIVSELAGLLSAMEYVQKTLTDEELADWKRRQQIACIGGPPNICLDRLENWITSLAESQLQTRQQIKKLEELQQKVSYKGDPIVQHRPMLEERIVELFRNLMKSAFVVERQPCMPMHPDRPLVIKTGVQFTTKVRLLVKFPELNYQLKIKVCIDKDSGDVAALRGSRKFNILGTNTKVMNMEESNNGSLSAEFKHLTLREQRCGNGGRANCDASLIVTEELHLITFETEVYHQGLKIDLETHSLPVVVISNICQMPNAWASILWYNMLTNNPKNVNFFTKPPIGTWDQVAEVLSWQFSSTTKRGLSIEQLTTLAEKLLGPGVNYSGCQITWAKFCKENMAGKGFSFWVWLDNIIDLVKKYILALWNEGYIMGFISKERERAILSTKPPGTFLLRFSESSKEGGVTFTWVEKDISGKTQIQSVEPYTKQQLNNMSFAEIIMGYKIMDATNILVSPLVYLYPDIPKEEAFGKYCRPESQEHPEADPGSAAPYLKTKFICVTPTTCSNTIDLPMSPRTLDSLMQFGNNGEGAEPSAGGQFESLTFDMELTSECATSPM
Sequence of Myc proto-oncogene protein (Homo sapiens) (P01106 whole entry, looked up, the tested form may be a part): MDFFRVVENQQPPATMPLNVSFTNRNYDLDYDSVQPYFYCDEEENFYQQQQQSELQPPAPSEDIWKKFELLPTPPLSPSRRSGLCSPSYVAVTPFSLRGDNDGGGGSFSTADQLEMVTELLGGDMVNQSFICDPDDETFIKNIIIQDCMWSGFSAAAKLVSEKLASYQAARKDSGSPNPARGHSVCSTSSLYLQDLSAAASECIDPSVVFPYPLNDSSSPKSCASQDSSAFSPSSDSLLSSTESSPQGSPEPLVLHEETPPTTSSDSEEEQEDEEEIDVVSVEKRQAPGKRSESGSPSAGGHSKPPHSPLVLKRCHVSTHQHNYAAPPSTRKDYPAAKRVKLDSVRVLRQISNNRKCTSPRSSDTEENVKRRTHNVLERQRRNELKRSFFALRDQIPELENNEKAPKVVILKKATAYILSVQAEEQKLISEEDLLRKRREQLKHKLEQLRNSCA
Sequence of Transcription factor Sp1 (Homo sapiens) (P08047 whole entry, looked up): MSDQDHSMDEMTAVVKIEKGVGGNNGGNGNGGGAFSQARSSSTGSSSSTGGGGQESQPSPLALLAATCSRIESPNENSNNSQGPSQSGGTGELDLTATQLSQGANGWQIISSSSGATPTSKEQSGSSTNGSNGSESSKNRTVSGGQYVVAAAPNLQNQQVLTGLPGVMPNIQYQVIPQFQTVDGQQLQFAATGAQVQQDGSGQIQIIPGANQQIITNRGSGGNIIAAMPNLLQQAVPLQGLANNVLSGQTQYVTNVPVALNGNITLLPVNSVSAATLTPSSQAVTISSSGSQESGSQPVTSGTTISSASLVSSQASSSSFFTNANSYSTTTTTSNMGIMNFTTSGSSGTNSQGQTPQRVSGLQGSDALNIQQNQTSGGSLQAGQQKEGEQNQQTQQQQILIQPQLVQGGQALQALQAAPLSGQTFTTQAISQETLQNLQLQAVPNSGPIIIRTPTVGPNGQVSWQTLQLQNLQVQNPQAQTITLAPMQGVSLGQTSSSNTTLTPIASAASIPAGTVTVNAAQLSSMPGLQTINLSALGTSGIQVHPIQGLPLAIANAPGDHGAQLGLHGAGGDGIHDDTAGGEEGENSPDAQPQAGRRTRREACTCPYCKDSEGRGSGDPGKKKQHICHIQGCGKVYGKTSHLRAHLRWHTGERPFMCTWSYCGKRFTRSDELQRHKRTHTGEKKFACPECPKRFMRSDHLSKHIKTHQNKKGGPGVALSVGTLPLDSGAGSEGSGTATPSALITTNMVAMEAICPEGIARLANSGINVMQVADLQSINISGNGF
Sequence of Transcriptional activator Myb (Homo sapiens) (P10242 whole entry, looked up): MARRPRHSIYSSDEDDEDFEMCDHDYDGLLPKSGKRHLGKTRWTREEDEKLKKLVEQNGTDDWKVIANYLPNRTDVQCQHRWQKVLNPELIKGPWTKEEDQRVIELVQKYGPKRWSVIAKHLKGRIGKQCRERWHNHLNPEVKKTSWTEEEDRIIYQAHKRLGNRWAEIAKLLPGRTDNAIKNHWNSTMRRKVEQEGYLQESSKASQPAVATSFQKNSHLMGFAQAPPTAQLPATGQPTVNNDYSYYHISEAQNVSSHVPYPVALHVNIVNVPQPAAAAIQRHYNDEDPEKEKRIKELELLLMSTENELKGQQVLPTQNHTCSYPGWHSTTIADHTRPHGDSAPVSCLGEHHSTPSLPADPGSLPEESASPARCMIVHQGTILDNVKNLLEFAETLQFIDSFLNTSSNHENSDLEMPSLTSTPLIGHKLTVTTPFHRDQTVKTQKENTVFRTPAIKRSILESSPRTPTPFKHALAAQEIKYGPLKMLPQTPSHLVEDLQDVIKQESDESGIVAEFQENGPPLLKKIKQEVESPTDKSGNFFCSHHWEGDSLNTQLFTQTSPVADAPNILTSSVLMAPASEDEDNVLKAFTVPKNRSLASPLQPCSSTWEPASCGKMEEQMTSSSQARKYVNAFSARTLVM

OC(C(F)(F)F)(C(F)(F)F)C(O)(C(F)(F)F)C(F)(F)F
active: CD40, CD40 (gene 958) 35.2 µM and 28.6 µM

COC(=O)/C=C\C(=O)OC
active: [3] 45.8 µM | [7] 6.26 µM | [8] 100 µM | [14] 100 µM
inactive: all other assays above

C=CN1CCCCCC1=O
not listed: CD40, CD40 (gene 958)
inactive: all other assays above

COc1cc(CNC(=O)CCCC/C=C/C(C)C)ccc1O
active: CD40, CD40 (gene 958) 20 µM
inactive: CD40, CD40 (gene 958)

CCCCC(CC)COC(=O)C=Cc1ccc(OC)cc1 (stereo not drawn)
active: CD40, CD40 (gene 958) 32.1 µM and 31.9 µM

c1ccc2c(c1)Oc1ccccc1S2
active: [2] 173 µM | [9] 155 µM | [10] 146 µM | [17] 140 µM
not listed: CD40, CD40 (gene 958)
inactive: all other assays above

COc1ccccc1Oc1c(NS(=O)(=O)c2ccc(C(C)(C)C)cc2)nc(-c2ncccn2)nc1OCCO
active: CD40, CD40 (gene 958) 20 µM
inactive: CD40, CD40 (gene 958)

[O-][n+]1ccc(Cl)cc1
not listed: CD40, CD40 (gene 958)
inactive: all other assays above

Cc1cc(O)cc(C)c1Cl
active: [9] 109 µM | [19] 100 µM
not listed: CD40, CD40 (gene 958)
inactive: all other assays above

C1CN(CCOCCN2CCOCC2)CCO1
inactive: CD40, CD40 (gene 958)

CCC(C)=NO
inactive: all assays above

CCC(C)(CCC(C)C)C(=O)O (stereo not drawn)
not listed: CD40, CD40 (gene 958)
inactive: all other assays above

CCC(=O)OCc1ccc(OC)cc1
active: [7] 29.7 µM
not listed: CD40, CD40 (gene 958)
inactive: all other assays above

Cc1c(C(N)=O)cc([N+](=O)[O-])cc1[N+](=O)[O-]
inactive: CD40, CD40 (gene 958)
active: CD40, CD40 (gene 958) 32.4 µM
